Activity calls are given as the source filed them.
Key:
[1] = system: PRMT1 (protein arginine N-methyltransferase 1); assay: PRMT1 binders on small-molecule microarrays, primary screen, biochemical, small-molecule microarray, 635 nm fluorescence (AID 1088); conditions: small-molecule microarray binding, higher = more signal;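 further: binding of Prmt1 protein to compounds spotted on small-molecule microarray slides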
[2] = yeast growth modulation, basal conditions, primary screen, YJM789 clinical isolate, OD600, 24 h (AID 1089);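 further: growth of clinical yeast isolate S. cerevisiae YJM 789 seeded 1000 cells per well; test concentration not given here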; conditions: S. cerevisiae YJM789 growth, higher = more signal, called active from +8 up or from −8 down
[3] = fission yeast growth modulation, primary screen, strain 972, OD600, 24 h, no modulator (AID 1090);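 further: basal condition with compound alone and no growth modifier present; test concentration not given here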; conditions: S. pombe 972 growth, higher = more signal, called active from +8 up or from −8 down
[4] = S. cerevisiae growth modulation with rapamycin, primary screen, strain BY4716, OD600, 96 h (AID 1091); conditions: higher = more signal, called active from +8 up or from −8 down; further: test concentration not given here
[5] = target: Torsin-1A-interacting protein 2 (Homo sapiens) (UniProt Q8NFQ8); assay: LULL1 binders on small-molecule microarray, primary screen, cell lysate, human LULL1 lysate, 635/667 nm fluorescence (AID 1092); conditions: hLULL1 lysate binding, 635 nm fluorescence, higher = more signal;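 further: probe is lysate of COS7 cells overexpressing human LULL1; score merges per-feature 667 nm fluorescence with signal-to-noise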
[6] = E. coli growth modulation, two-sided OD650, primary screen, E. coli filamentation project, strain DRC41, 24 h (AID 1093); conditions: OD650, 24 h, higher = more signal, called active from +8 up or from −8 down;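 further: MC1000 strain lacking acrAB efflux and sulA so SOS filamentation is blocked; test concentration not given here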
[7] = small-molecule microarray binders of probe aLefty2, primary screen, biochemical, biotinylated probe, 635/667 nm fluorescence (AID 1094); conditions: higher = more signal;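 further: score merges spot fluorescence near 667 nm with spot signal-to-noise ratio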
[8] = system: Noggin (protein binding on small-molecule microarray); assay: Noggin binders on small-molecule microarray, primary screen, biochemical, 635/667 nm fluorescence (AID 1095); conditions: 635 nm fluorescence, higher = more signal;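 further: score merges 667 nm feature fluorescence with signal to noise over triplicate slides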
[9] = target: Neurogenic locus notch homolog protein 3 (Homo sapiens) (UniProt Q9UM47); assay: NOTCH3 binders on small-molecule microarray, primary screen, biochemical, 635/667 nm fluorescence (AID 1096); conditions: NOTCH3 binding, 635 nm fluorescence, higher = more signal
[10] = small-molecule microarray binders of probe aEGFR, primary screen, biochemical, biotinylated probe, 635/667 nm fluorescence (AID 1097); conditions: higher = more signal;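 further: probe is a biotinylated anti-EGFR antibody binding compounds printed on slides; score combines fluorescence near 667 nm and signal to noise of each spot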
[11] = system: Plasmodium falciparum Sir2 (PF13_0152, Sir2A); assay: pfSir2 binders on small-molecule microarrays, primary screen, biochemical, small-molecule microarray, 635 nm fluorescence (AID 1098); conditions: small-molecule microarray binding, fluorescence 635 nm; higher = more signal;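 further: score merges spot fluorescence intensity with its signal-to-noise ratio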
[12] = small-molecule microarray binders of probe aDKK1, primary screen, biochemical, biotinylated probe, 635/667 nm fluorescence (AID 1099); conditions: higher = more signal;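 further: score merges 667nm spot fluorescence with signal to noise across triplicate slides; reference of the scale not given here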
[13] = small-molecule microarray binders of probe aCHRDL2, primary screen, biochemical, biotinylated probe, 635/667 nm fluorescence (AID 1100); conditions: higher = more signal
[14] = splicing luciferase reporter signal modulators, primary screen, spliceosome inhibition project, cell-based, HEK293, splice +/- reporter (AID 1101); conditions: luminescence, 24 h, higher = more signal, called active from +8 up or from −8 down;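 further: HEK293 cells carrying a splicing-competent luciferase reporter gene; test concentration not given here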
[15] = target: Fibroblast growth factor 10 (Homo sapiens) (UniProt O15520); assay: FGF10 binders on small-molecule microarrays, primary screen, biochemical, small-molecule microarray, 635 nm fluorescence (AID 1102); conditions: FGF10 binding, fluorescence 635 nm, higher = more signal
[16] = system: glycogen synthase kinase-3 (GSK3A per assay name; protocol says GSK3B); assay: GSK3 binders on small-molecule microarrays, primary screen, biochemical, small-molecule microarray, 635 nm fluorescence, GSK3A (AID 1103); conditions: small-molecule microarray binding, fluorescence 635 nm; higher = more signal; further: the record names both GSK3A and GSK3B
[17] = target: Epidermal growth factor receptor (Homo sapiens) (UniProt P00533); assay: EGFR binders on small-molecule microarrays, primary screen, biochemical, small-molecule microarray, 635 nm fluorescence (AID 1104); conditions: EGFR binding, higher = more signal;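 further: score merges 667 nm emission intensity with spot signal to noise over triplicate slides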
[18] = target: Follistatin-related protein 3 (Homo sapiens) (UniProt O95633); assay: FSTL3 binders on small-molecule microarrays, primary screen, biochemical, small-molecule microarray, 635 nm fluorescence (AID 1105); conditions: FSTL3 binding, higher = more signal;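 further: score merges emission near 667 nm and signal to noise per printed spot across three slides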
[19] = target: Dickkopf-related protein 1 (Homo sapiens) (UniProt O94907); assay: DKK1 binders on small-molecule microarrays, primary screen, biochemical, small-molecule microarray, 635 nm fluorescence scan (AID 1106); conditions: DKK1 binding, higher = more signal;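 further: score merges emission near 667 nm with signal to noise over three replicate slides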
[20] = system: Inhibin beta A chain (activin A); assay: INHBA (activin A) binders on microarrays, primary screen, biochemical, small-molecule microarray, 635 nm fluorescence scan (AID 1107); conditions: small-molecule microarray binding, higher = more signal;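 further: mouse activin A protein probed at 4.33 µg/mL on printed slides; score merges bound-protein fluorescence near 667 nm with spot signal-to-noise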

Chain of Torsin-1A-interacting protein 2 (Homo sapiens) (Q8NFQ8 whole entry, looked up): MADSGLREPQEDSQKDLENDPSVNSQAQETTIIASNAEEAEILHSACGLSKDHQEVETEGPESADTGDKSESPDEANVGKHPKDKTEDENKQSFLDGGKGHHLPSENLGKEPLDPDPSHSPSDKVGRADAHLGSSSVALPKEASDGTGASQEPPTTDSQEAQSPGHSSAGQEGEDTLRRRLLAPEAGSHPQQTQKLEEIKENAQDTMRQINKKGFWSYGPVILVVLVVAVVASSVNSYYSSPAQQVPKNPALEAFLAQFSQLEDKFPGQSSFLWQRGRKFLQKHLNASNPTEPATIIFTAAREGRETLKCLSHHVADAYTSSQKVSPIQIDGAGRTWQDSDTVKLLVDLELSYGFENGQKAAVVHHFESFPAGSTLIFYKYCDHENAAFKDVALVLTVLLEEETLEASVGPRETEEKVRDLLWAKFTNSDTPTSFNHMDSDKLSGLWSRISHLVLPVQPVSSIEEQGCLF
Chain of Dickkopf-related protein 1 (Homo sapiens) (O94907 whole entry, looked up): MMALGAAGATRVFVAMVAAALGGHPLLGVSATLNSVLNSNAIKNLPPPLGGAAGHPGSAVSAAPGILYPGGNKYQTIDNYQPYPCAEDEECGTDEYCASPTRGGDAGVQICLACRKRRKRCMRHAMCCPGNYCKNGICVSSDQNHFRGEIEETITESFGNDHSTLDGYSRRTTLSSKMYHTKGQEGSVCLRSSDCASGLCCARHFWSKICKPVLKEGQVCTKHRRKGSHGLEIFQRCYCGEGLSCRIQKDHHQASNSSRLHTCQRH
Chain of Follistatin-related protein 3 (Homo sapiens) (O95633 whole entry, looked up): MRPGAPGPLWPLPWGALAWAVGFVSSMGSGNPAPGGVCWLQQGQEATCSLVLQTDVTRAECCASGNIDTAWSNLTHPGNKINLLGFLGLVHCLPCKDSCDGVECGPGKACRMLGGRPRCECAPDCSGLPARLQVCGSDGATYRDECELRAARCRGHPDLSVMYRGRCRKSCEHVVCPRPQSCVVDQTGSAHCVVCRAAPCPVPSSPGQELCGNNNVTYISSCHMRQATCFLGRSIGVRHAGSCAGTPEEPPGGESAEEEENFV
Chain of Epidermal growth factor receptor (Homo sapiens) (P00533 whole entry, looked up): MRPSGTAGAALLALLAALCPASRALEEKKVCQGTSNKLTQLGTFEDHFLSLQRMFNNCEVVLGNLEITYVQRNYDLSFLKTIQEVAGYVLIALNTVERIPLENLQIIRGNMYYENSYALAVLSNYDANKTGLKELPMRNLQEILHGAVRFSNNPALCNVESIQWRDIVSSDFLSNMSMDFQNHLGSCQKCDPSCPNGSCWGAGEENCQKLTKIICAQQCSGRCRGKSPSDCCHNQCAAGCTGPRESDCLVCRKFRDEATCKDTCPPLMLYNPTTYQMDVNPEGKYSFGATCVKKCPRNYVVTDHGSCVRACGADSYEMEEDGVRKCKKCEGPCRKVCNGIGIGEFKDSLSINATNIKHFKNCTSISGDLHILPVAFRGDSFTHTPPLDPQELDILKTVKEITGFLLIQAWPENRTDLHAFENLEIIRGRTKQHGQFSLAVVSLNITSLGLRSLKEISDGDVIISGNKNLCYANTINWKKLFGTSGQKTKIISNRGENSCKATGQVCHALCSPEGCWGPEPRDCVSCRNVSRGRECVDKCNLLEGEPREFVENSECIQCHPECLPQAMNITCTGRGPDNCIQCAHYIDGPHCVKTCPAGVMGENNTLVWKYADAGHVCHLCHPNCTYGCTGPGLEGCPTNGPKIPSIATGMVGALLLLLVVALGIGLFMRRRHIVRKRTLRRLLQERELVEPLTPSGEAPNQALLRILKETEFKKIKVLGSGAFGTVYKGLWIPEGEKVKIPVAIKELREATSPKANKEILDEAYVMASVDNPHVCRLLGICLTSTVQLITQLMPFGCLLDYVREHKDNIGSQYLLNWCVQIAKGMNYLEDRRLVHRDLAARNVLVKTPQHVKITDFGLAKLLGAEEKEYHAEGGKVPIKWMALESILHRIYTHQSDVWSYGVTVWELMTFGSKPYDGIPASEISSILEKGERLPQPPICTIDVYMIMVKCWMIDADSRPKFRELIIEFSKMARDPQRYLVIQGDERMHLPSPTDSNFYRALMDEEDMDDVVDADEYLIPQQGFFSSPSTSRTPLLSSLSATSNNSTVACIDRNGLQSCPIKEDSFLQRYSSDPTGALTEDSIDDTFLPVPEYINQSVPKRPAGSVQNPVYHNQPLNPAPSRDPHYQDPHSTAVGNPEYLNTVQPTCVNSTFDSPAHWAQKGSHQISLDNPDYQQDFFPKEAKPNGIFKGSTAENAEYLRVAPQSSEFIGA
Chain of Neurogenic locus notch homolog protein 3 (Homo sapiens) (Q9UM47 whole entry, looked up): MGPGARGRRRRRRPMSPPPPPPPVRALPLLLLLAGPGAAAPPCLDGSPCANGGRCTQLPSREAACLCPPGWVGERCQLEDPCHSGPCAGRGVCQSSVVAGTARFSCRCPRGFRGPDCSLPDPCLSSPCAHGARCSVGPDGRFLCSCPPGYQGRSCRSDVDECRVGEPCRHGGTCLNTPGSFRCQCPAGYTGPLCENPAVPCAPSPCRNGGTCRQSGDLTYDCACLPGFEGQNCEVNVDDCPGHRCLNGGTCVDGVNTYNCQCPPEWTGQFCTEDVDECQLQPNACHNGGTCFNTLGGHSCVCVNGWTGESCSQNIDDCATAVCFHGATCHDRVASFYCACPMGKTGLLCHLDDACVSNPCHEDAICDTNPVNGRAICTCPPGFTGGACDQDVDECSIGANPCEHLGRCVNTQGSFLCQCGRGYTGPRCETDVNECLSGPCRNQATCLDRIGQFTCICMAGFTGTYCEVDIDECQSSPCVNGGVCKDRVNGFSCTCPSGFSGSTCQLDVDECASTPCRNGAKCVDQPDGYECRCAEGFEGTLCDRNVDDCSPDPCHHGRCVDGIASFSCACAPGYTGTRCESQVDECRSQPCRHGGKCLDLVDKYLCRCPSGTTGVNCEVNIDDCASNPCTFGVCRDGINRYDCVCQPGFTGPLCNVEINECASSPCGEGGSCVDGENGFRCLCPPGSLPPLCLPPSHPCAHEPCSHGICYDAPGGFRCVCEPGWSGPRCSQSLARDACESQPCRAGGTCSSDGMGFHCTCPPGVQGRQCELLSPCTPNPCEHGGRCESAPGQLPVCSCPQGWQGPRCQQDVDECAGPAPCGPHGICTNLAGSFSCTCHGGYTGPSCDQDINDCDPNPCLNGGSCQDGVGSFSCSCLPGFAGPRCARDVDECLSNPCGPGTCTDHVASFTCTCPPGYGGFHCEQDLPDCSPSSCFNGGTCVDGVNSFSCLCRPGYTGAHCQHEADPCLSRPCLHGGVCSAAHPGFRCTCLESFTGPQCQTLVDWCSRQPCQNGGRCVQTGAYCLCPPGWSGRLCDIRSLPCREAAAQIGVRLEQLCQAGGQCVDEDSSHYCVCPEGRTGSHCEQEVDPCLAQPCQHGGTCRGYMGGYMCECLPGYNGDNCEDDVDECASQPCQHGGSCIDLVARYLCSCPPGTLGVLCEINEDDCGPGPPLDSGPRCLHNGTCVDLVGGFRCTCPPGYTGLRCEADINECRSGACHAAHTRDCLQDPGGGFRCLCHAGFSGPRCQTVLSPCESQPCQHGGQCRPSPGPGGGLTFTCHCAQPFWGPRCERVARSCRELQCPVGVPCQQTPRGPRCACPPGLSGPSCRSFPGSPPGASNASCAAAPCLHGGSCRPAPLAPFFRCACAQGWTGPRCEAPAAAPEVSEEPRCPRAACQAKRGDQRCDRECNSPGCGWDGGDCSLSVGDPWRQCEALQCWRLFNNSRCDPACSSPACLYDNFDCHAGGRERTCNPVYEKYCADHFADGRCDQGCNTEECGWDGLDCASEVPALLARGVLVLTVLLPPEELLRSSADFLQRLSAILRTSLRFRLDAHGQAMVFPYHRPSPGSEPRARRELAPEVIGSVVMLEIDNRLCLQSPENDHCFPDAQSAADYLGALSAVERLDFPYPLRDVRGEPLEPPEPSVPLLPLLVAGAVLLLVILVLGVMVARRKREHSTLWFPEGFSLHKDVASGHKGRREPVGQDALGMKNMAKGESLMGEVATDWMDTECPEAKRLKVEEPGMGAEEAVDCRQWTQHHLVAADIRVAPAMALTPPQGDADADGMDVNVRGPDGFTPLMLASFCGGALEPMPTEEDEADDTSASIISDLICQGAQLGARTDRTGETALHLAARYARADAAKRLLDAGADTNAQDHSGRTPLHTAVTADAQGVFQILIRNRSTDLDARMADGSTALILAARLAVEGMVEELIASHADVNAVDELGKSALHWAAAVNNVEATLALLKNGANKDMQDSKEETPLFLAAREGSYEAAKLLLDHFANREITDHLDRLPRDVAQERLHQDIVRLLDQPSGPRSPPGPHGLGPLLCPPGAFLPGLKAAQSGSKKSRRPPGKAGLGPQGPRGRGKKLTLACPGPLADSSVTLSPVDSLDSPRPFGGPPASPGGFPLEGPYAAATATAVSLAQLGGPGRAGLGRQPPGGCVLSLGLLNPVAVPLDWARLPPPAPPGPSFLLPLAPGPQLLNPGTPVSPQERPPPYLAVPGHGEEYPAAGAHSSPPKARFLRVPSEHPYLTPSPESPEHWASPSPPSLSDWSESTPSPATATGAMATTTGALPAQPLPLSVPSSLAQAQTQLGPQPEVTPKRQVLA
Chain of Fibroblast growth factor 10 (Homo sapiens) (O15520 whole entry, looked up): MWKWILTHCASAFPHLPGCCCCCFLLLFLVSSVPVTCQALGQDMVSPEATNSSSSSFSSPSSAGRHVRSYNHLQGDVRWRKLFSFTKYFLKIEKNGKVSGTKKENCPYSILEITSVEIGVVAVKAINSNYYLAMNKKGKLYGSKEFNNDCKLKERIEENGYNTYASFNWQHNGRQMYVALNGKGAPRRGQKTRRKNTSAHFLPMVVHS

Compound	composite z-score [1]	z-score [2]	z-score [3]	z-score [4]	composite z-score [5]	z-score [6]	composite z-score [7]	composite z-score [8]	composite z-score [9]	composite z-score [10]	composite z-score [11]	composite z-score [12]	composite z-score [13]	z-score [14]	composite z-score [15]	composite z-score [16]	composite z-score [17]	composite z-score [18]	composite z-score [19]	composite z-score [20]
CN(C)CCCC[C@@H]1NC(=O)[C@@H]2C[C@H](C(=O)NCCCCCCNC(=O)CS)[C@H](c3ccc(O)cc3)N2C1=O	1.33	-0.378 (inactive)	-0.472 (inactive)	0.0236 (inactive)	2.79	-0.744 (inactive)	-0.269	1.13	0.65	0.123	0.73	-0.165	-0.294	1.06 (inactive)	1.34	1.24	0.954	0.997	1.31	0.277
COC(=O)[C@@]1(Cc2ccccc2)[C@H]2c3cc(C(=O)N4CCCC4)n(Cc4ccc(OC)c(OC)c4)c3C[C@H]2CN1C(=O)c1ccccc1	0.632	0.49 (inactive)	1.06 (inactive)	1.45 (inactive)	3.5	-0.0046 (inactive)	0.666	0.0245	1.14	0.403	0.491	1.14	1.2	-2.9 (inactive)	0.971	1.06	0.122	0.985	-0.823	0.763
C=CCN1C(=O)[C@]2(O[C@H](CCn3cc([C@H](O)c4ccccc4)nn3)[C@@H]([Si](C)(C)c3ccc(OC)cc3)[C@@H]2C)c2cc(NC(=O)c3ccc(OC)cc3)ccc21	1.55	0.323 (inactive)	-0.532 (inactive)	0.567 (inactive)	0.744	0.252 (inactive)	0.0352	0.423	0.907	-0.152	0.73	-0.125	0.349	-0.768 (inactive)	0.028	-0.131	0.108	0.527	0.598	0.961
CC(C)N1C(=O)c2ccccc2[C@](C)(C(=O)NCC(F)(F)F)[C@@H]1c1ccc(CO)cc1	-0.42	-0.337 (inactive)	-0.837 (inactive)	-0.674 (inactive)	1.64	0.537 (inactive)	0.146	-1.4	-0.445	-0.179	0.0632	0.698	1.06	0.88 (inactive)	-1.28	-0.907	-0.333	-0.961	-0.693	0.177
C=C(CCCC)C(=O)CC[C@@H](OC(=O)c1ccccc1-c1ccccc1C(=O)O)c1ccccc1OCCO	1.23	-0.576 (inactive)	-1.19 (inactive)	-1.61 (inactive)	-0.583	0.306 (inactive)	-0.146	1.2	0.48	-0.178	0.776	-0.286	-0.543	2.3 (inactive)	1.27	-0.121	-0.215	0.27	0.373	0.959
C=CCC(OC(C)=O)[C@@H]1[C@@H](N(Cc2ccc(-c3cccc(C(F)(F)F)c3)o2)C(=O)Cc2ccc(F)cc2)c2cc(OCCCO)ccc2N1C(=O)Cc1ccc2ccccc2c1 (stereo not given in full)	-0.783	-0.554 (inactive)	0.181 (inactive)	-0.669 (inactive)	-0.199	-1.01 (inactive)	-0.118	-0.244	-0.855	-0.125	-0.595	-0.341	0.228	0.705 (inactive)	-0.195	-1.79	-0.676	-0.511	-0.286	1.12
COCCOC(=O)N1C(=O)[C@@]2(c3cc(C#CCC(C(=O)OC)C(=O)OC)ccc31)[C@H](c1ccc(O)cc1)N1[C@H](c3ccccc3)[C@H](c3ccccc3)OC(=O)[C@H]1[C@@H]2C(=O)Nc1nc2ccccc2s1	1.53	0.978 (inactive)	0.583 (inactive)	0.0726 (inactive)	2.76	0.338 (inactive)	0.0424	1.39	1.04	0.106	1.54	0.595	0.481	-1.12 (inactive)	0.972	1.27	0.594	1.38	0.91	1.11
C[C@@H]1NC(=O)C([C@@H](C)OCc2ccccc2)NC(=O)[C@@]23C(=O)N[C@@H](Cc4ccccc4)C2[C@H](C)[C@@]2(C)O[C@H]2C3/C=C/C/C=C\CNC1=O (stereo not given in full)	-0.448	0.35 (inactive)	-0.258 (inactive)	0.186 (inactive)	-0.327	-1.07 (inactive)	-0.205	-0.0322	0.177	-0.109	1.58	-0.76	-0.751	0.531 (inactive)	0.224	-0.297	-0.506	0.11	0.382	1.44
COc1ccc([Si](C)(C)[C@H]2[C@H](CCO)O[C@@]3(C(=O)N(Cc4ccc(NC(=O)[C@H](C)O)cc4)c4ccccc43)[C@@H]2C)cc1	1.58	2.39 (inactive)	-1.36 (inactive)	4.78 (inactive)	2.19	1.38 (inactive)	-0.142	0.862	0.762	0.0337	0.931	0.162	0.193	-2.32 (inactive)	1.14	1.07	0.161	0.0961	0.156	0.531

From PubChem BioAssay
